Screening data (PubChem)
hNpr1 antagonist = blocks ANP-stimulated signaling of human Npr1 receptor; 1.6% of 76,000 active; HEK293 hNpr1 GloSensor cGMP, ANP-stimulated luminescence; Potency, µM (highest dose often 46.3 µM), usual class: inhibitors; P16066; AID 1347048; calls by dose curve; also: nearly all actives have a fitted effect of over 60% in size
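Compound pre-incubated 30 min at room temperature on GloSensor-loaded HEK293 cells stably carrying hNpr1 and the pGS-40F cGMP biosensor. Stimulation uses hNppA at 0.1 nM final; luminescence is taken at baseline and 20 min post-agonist.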
FLuc inh = blocks purified firefly luciferase enzyme activity; P08659; purified P. pyralis luciferase, luminescence, biochemical; Potency, µM (highest dose often 115 µM), hits mostly inhibitors; 2.5% of 76,000 active; also: nearly all actives have a fitted effect of over 65% in size
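Inhibitors were tested against purified firefly luciferase in a biochemical, low-substrate format (both substrates at 10uM) and luminescence measured with a CCD imager.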
HEK cytotox = HEK 293 cell cytotoxicity | HEK 293 viability, ATP luminescence (CellTiter-Glo), 48-72 h | 6.6% of 94,000 active | Potency, µM (doses to about 115 µM), actives largely listed as inhibitors; also: nearly all actives have a fitted effect of over 60% in size
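CellTiter-Glo luminescence (cellular ATP) was read after 48 or 72 hr of compound exposure at 37 degree Celsius. Cells were HEK 293 plated at 250 cells/well.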
NIH3T3 tox = kills NIH 3T3 cells | NIH 3T3 viability, CellTiter-Glo ATP luminescence, 48-72 h | Potency, µM (top dose mostly 96.7 µM), hits mostly inhibitors | 4.3% of 94,000 active; also: nearly all actives have a fitted effect of over 55% in size
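Cytotoxicity is measured as loss of cellular ATP: NIH 3T3 cells (400/well) are exposed to compound for 48 or 72 hr at 37 °C, then CellTiter-Glo luminescence is imaged after 10 min at room temperature.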
GPT2 inhibitor = blocks human glutamate pyruvate transaminase 2. Potency, µM (titrated, usually from 57.7 µM), actives largely listed as inhibitors. 0.25% of 100,000 active. Recombinant GPT2, coupled pyruvate oxidase/HRP Amplex Red fluorescence. AID 1671188. Q8TD30; also: nearly all actives have a fitted effect of over 60% in size
Target sequence (Q8TD30 whole entry, looked up): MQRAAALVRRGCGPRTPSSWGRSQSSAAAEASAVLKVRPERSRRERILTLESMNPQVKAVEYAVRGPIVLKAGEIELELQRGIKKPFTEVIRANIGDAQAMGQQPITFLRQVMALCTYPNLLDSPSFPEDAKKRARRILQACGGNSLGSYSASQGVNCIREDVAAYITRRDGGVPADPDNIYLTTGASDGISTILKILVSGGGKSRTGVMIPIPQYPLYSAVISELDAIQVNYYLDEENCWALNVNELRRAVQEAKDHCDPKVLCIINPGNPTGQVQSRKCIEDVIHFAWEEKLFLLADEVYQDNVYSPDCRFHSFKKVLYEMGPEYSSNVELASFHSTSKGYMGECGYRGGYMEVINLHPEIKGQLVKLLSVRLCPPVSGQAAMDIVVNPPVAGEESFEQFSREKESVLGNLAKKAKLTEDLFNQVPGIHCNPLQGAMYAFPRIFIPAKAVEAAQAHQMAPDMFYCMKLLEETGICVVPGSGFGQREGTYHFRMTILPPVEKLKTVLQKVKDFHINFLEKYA
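Fluorescence of coupled pyruvate oxidase/HRP/Amplex Red system (50uM Amplex, 30 min, dark) reports pyruvate formed by GPT2. Enzyme reaction: 10ng/uL GPT2, 2mM L-alanine, 250uM a-KG, 30 min room temperature, pH 7.5; 50uM AOA control.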
Npr1 antag conf = hNpr1 antagonism, confirmation assay; HEK293 hNpr1 cGMP GloSensor luminescence, ANP-stimulated; 76% of 1,400 active; shares compounds with hNpr1 antagonist; Potency, µM (doses to about 57.6 µM), most hits filed as inhibitors; calls by dose curve; also: nearly all actives have a fitted effect of over 70% in size
Npr2 selectivity = hNpr2 antagonism, selectivity versus Npr1; 67% of 1,400 active; HEK293 hNpr2 GloSensor cGMP luminescence, CNP-stimulated; Potency, µM (highest dose often 57.6 µM), most hits filed as inhibitors; shares compounds with hNpr1 antagonist; calls by dose curve; also: nearly all actives have a fitted effect of over 70% in size
FLuc inh counter = FLuc enzyme inhibition, Npr1 counter-screen; shares compounds with hNpr1 antagonist; purified FLuc enzyme, luminescence, Km substrate; Potency, µM (top dose mostly 57.6 µM), actives largely listed as inhibitors; 0.7% of 1,400 active; AID 1347047
GloSensor cGMP = reduces cGMP signal in GloSensor control cells. shares compounds with hNpr1 antagonist. Potency, µM (series often up to 57.6 µM), actives largely listed as inhibitors. HEK293 GloSensor cGMP, SNP-stimulated, luminescence. 69% of 1,400 active; calls by dose curve; also: nearly all actives have a fitted effect of over 70% in size
Of the large screens only hits and unclear results are named; the others gave an inactive call (follow-up assays come after a bar, where shown). A selection: hits, their analogues and other compounds. The true share with any hit is near 10%. Unless noted, calls follow the shape of the dose curve; as a rule, active = well fitted curve in the direction sought with a large enough effect; inconclusive = small, poorly fitted or top-dose-only effect, or another doubt; inactive = no such curve, though single readings can be large; an effect the other way counts as inactive or inconclusive.

O=C(Nc1ccc2oc(-c3ccccc3)nc2c1)C1CCN(c2cnn(Cc3ccccc3)c(=O)c2)C1 (stereo unspecified)	FLuc inh inconclusive
CC(C)NC(=O)c1ccccc1OCC1CCCN(C2CCC2)C1 (stereo unspecified)	none
Cc1cc(=O)n(CC(=O)Nc2ccc(Br)cc2F)c(N(C)Cc2ccccc2)n1	hNpr1 antagonist inconclusive, HEK cytotox inconclusive, NIH3T3 tox inconclusive | Npr1 antag conf 22µM | Npr2 selectivity 19µM | FLuc inh counter inactive | GloSensor cGMP 19µM
COc1cccc(C(=O)N2CCCN(c3cc(-c4ccc(Cl)cc4)[nH]n3)CC2)c1OC	hNpr1 antagonist 11µM, HEK cytotox inconclusive, NIH3T3 tox inconclusive, GPT2 inhibitor inconclusive | Npr1 antag conf 19µM | Npr2 selectivity 17µM | FLuc inh counter inactive | GloSensor cGMP 15µM
Cc1ccc(C(=O)N2CCC(c3nnc(Cn4cncn4)n3C)CC2)cc1F	none
COCCCNC(=O)C1CCCN(Cc2ccncc2)CCC(=O)NCC1 (stereo unspecified)	none
CC(C)C(=O)N1CCC2(CC1)CC(N(Cc1ccc(F)cc1)C1CC1)CCO2 (stereo unspecified)	HEK cytotox inconclusive | Npr1 antag conf inactive | Npr2 selectivity inactive | FLuc inh counter inactive | GloSensor cGMP inactive
O=C(NCCNC(=O)C1CCCC1)c1ccc(-c2cccc(C(F)(F)F)c2)cc1	HEK cytotox inconclusive (no result: hNpr1 antagonist, FLuc inh, GPT2 inhibitor)
CC1(COc2ccccc2)COc2ccc(C(=O)N3CCOCC3c3ccncc3)cc2N1 (stereo unspecified)	HEK cytotox inconclusive, NIH3T3 tox inconclusive | Npr1 antag conf inconclusive | Npr2 selectivity inconclusive | FLuc inh counter inactive | GloSensor cGMP inconclusive
COc1ccc(OC)c(S(=O)(=O)N[C@H]2CO[C@H]3[C@@H]2OC[C@H]3OC(=O)Nc2ccc(Oc3ccccc3)cc2)c1	hNpr1 antagonist 8.9µM, HEK cytotox inconclusive, NIH3T3 tox inconclusive | Npr1 antag conf 11µM | Npr2 selectivity 14µM | FLuc inh counter inactive | GloSensor cGMP 9.7µM
Cc1nnc2ccc(N3CCC(NC(=O)c4ccc(Cl)nc4)CC3)nn12	none (no result: hNpr1 antagonist, FLuc inh, GPT2 inhibitor)
CC(C)(C)CC(=O)N[C@H]1C[C@@H](Cc2cc(CN3CCN(c4ccccc4)CC3)on2)C1(C)C	hNpr1 antagonist 2.8µM, HEK cytotox 25µM, NIH3T3 tox inconclusive, GPT2 inhibitor inconclusive | Npr1 antag conf 3.1µM | Npr2 selectivity 3.4µM | FLuc inh counter inactive | GloSensor cGMP 2.4µM
O=C(NC[C@H]1Cn2c(-c3ccc4c(c3)OCCO4)cnc2CO1)Nc1ccccc1	hNpr1 antagonist inconclusive, HEK cytotox 100µM, NIH3T3 tox 89µM | Npr1 antag conf inconclusive | Npr2 selectivity inconclusive | FLuc inh counter inactive | GloSensor cGMP inactive
CCc1ccc(CNC(=O)c2cc3n(n2)CC(c2ccc4c(c2)OCO4)OC3)cc1 (stereo unspecified)	HEK cytotox inconclusive, NIH3T3 tox inconclusive, GPT2 inhibitor inconclusive | Npr1 antag conf inconclusive | Npr2 selectivity inactive | FLuc inh counter inactive | GloSensor cGMP inconclusive
COc1ccc(OC)c(CN2CCOc3ccc(C(=O)NCc4ccccc4F)cc3C2)c1	HEK cytotox inconclusive, NIH3T3 tox inconclusive
COc1ccc(-c2cc(N3CCC(NC(=O)c4cc(C)ccc4C)C3)n[nH]2)cc1 (stereo unspecified)	HEK cytotox inconclusive, NIH3T3 tox inconclusive
Cc1ccn2c(C(=O)N[C@H]3CCOC[C@H]3C3CCOCC3)nnc2n1	none
O=C1COc2ccc(Nc3ccc(Cl)cc3)nc2CN1Cc1nc2ccccc2s1	hNpr1 antagonist inconclusive, HEK cytotox 32µM, NIH3T3 tox 40µM | Npr1 antag conf inconclusive | Npr2 selectivity inconclusive | FLuc inh counter inactive | GloSensor cGMP inconclusive
N#Cc1cccc(-c2c(C(=O)NCc3ccccc3F)nc3sccn23)c1	none (no result: hNpr1 antagonist, FLuc inh)
COc1cccc(-c2cc(C3CCN(C(=O)c4ccc(Br)cc4)CC3)[nH]n2)c1	hNpr1 antagonist inconclusive, HEK cytotox inconclusive, NIH3T3 tox inconclusive | Npr1 antag conf 27µM | Npr2 selectivity inconclusive | FLuc inh counter inactive | GloSensor cGMP inconclusive
Cc1ccc(C(=O)N2CCC3(CC2)COc2ccccc2NC3=O)cc1	HEK cytotox inconclusive
COCCC1(NC(=O)c2ccoc2)CCN(CC2CC2)CC1	none
FC(F)(F)Oc1ccc(CNC2(Cc3cc(-c4ccccn4)on3)COC2)cc1	HEK cytotox inconclusive
COc1ccc(C(=O)N2CCC3(CC2)N=C(c2ccc(Cl)cc2)NO3)cc1F	hNpr1 antagonist 10µM, HEK cytotox inconclusive | Npr1 antag conf 19µM | Npr2 selectivity 19µM | FLuc inh counter inactive | GloSensor cGMP 22µM
CCc1ccc(C(=O)N2CCC(Cc3nc(-c4ccc(F)cc4)no3)CC2)cc1	hNpr1 antagonist 1.3µM, HEK cytotox inconclusive, NIH3T3 tox inconclusive | Npr1 antag conf 1.5µM | Npr2 selectivity 1.7µM | FLuc inh counter inactive | GloSensor cGMP 1.5µM
O=c1[nH]c2ccccc2n1C1CCN(c2nccc(-c3cccnc3)n2)CC1	hNpr1 antagonist 11µM, HEK cytotox 14µM, NIH3T3 tox 32µM | Npr1 antag conf 22µM | Npr2 selectivity 24µM | FLuc inh counter inactive | GloSensor cGMP 19µM
COc1ccccc1Nc1ccnc(N2CCC(C(=O)NC(C)C)CC2)n1	HEK cytotox inconclusive, NIH3T3 tox inconclusive (no result: hNpr1 antagonist, FLuc inh)
O=C(CCc1ccccc1)N1CCC(c2nc(C3CCOCC3)no2)C1 (stereo unspecified)	none | Npr1 antag conf inactive | Npr2 selectivity inactive | FLuc inh counter inactive | GloSensor cGMP inactive
CCn1nc(C)c(CNC(=O)c2cc(COc3ccc4ncccc4c3)on2)c1C	hNpr1 antagonist 10µM, HEK cytotox inconclusive, NIH3T3 tox inconclusive | Npr1 antag conf 22µM | Npr2 selectivity 19µM | FLuc inh counter inactive | GloSensor cGMP 17µM
COc1ccc(C2Cn3nnc(C(=O)N4CCN(C(=O)c5cc(F)ccc5F)CC4)c3CO2)cc1 (stereo unspecified)	hNpr1 antagonist inconclusive, HEK cytotox inconclusive | Npr1 antag conf 19µM | Npr2 selectivity 19µM | FLuc inh counter inactive | GloSensor cGMP 19µM
O=C(Cc1ccc(F)cc1)NC1CCN(c2nccc(Nc3ccccc3Cl)n2)CC1	HEK cytotox inconclusive, NIH3T3 tox inconclusive (no result: hNpr1 antagonist, FLuc inh)
